# Data: the supplement of paper PMC4166925
# ± gives the standard deviation of the averaged measurements. Whole data set: some 33,000 sequences, median “E-score (dimensionless, -0.5 to 0.5)” near -0.049, cut for the highest 2% near 0.37. Only a selection was taken, and the highest values are over-represented in it overall.
# System: T1, PmTbr T-box DNA-binding domain (GST fusion)
# T1 sequence: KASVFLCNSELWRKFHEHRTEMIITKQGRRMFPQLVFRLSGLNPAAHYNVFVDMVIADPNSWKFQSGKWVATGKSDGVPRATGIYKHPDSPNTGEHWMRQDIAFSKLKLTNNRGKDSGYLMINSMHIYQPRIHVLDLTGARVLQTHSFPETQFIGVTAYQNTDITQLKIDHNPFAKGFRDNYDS
# Assay: PBM E-score of 8-mer (E-score (dimensionless, -0.5 to 0.5)); Tbr is Tbrain of the sea star Patiria miniata (Pm) or the sea urchin Strongylocentrotus purpuratus (Sp); higher = stronger binding preference
# Details: the construct has about 5 more residues each side
# Outline: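 Primer extension turned Universal Agilent oligonucleotide arrays double-stranded. They were incubated with 200 nM protein in PBS (pH 7.5); the protein was a GST-fused Tbr T-box DNA-binding domain expressed in BL21 E. coli at 20 °C and purified on glutathione. Every ungapped 8-mer was scored from the scanned, quantified probe intensities, and the Universal PBM Analysis Suite gave each an enrichment E-score averaged over duplicate arrays.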
row,Sequence,PBM E-score of 8-mer
1,ACGCGCAT,0.0257 ± 0.033
2,CCCACTCG,0.0373 ± 0.049
3,TACACCAA,0.0439 ± 0.018
4,GATACTTA,-0.121 ± 0.055
5,CGCGAACC,0.328 ± 0.0044
6,CATCACAC,0.4576 ± 0.0032
7,AACCTGAG,0.0264 ± 0.17
8,GAACACCA,0.0994 ± 0.0056
9,CACGTGAA,0.176 ± 0.044
10,AGTGCGTC,-0.147 ± 0.029
11,GGACACCC,0.242 ± 0.037
12,CCTTGTAA,-0.0975 ± 0.037
13,CGAGTGTC,0.294 ± 0.018
14,CCCACTCC,-0.0608 ± 0.036
15,ACATTAGG,0.0856 ± 0.037
16,TATTCGGA,-0.32 ± 0.033
17,CACACCCC,0.416 ± 0.013
18,TGCTCCAA,-0.162 ± 0.04
19,TTGCGCAA,0.108 ± 0.0064
20,TAATTCAA,-0.292 ± 0.037
21,CAGCTTGG,0.0903 ± 0.044
22,ACACGTCG,0.391 ± 0.018

row,Sequence,PBM E-score of 8-mer
1,AGGATCAT,-0.151 ± 0.0099
2,AGCGAAAG,-0.0461 ± 0.031
3,ACACTTAA,0.362 ± 0.031
4,GGCATTTA,0.00349 ± 0.0029
5,GCAGAAAA,-0.0494 ± 0.066
6,GATCACAC,0.451 ± 0.014
7,CCACCCTA,0.0728 ± 0.0043
8,AAATGGCC,-0.316 ± 0.0079
9,CAGACACC,0.355 ± 0.0066
10,GATTACGA,-0.00232 ± 0.07
11,CCTGTTAA,0.185 ± 0.023
12,ATCACAGA,0.129 ± 0.011
13,CAGGTGAA,0.1748 ± 0.0016
14,GAAGGTCC,-0.1794 ± 0.0013
15,AACCTCGC,0.196 ± 0.035
16,ATGTCGCA,0.254 ± 0.049
17,CCTTCTCC,-0.0679 ± 0.015
18,AAGGTGTA,0.404 ± 0.026
19,GGTGTCGA,0.461 ± 0.0086
20,AGTGTGTG,0.338 ± 0.021
21,CCCACACG,0.0862 ± 0.0074
22,CGGATGCC,-0.239 ± 0.09

row,Sequence,PBM E-score of 8-mer
1,AGCCACGC,-0.0441 ± 0.025
2,AACTTCCG,-0.141 ± 0.013
3,AACACGTA,0.34 ± 0.024
4,CTGCGAAC,0.324 ± 0.013
5,ATCGCGCC,0.368 ± 0.016
6,GGCGAGCA,-0.102 ± 0.048
7,AAAAGACT,-0.205 ± 0.034
8,GACACCAC,0.393 ± 0.016
9,CTCTTGAA,-0.374 ± 0.012
10,ATGTCAGC,0.00315 ± 0.0099
11,ATGTTTCA,-0.174 ± 0.074
12,AGAGGGTA,-0.108 ± 0.023
13,TCACACAA,0.414 ± 0.015
14,AACAGCCC,-0.015 ± 0.027
15,CCACACCA,0.29 ± 0.033
16,CATTACCA,-0.0668 ± 0.0072
17,GTAGAGCA,-0.196 ± 0.024
18,AGTACTCC,-0.28 ± 0.033
19,ATCGTCAT,-0.0319 ± 0.033
20,CTCCACAC,0.341 ± 0.0092
21,ATCACCCG,0.194 ± 0.02
22,ACGTGTCA,0.4563 ± 0.0033

row,Sequence,PBM E-score of 8-mer
1,TCAAATCA,-0.159 ± 0.042
2,CCCCTTCG,-0.126 ± 0.029
3,AATGACGG,-0.0819 ± 0.0024
4,AACCTAGC,0.088 ± 0.041
5,AGAGTGAT,0.239 ± 0.0043
6,GGCTAACA,0.179 ± 0.019
7,GCGACACC,0.462 ± 0.011
8,ATGAGGTG,0.382 ± 0.018
9,CACCTGAG,0.37535 ± 0.00034
10,CACCTTAG,0.4473 ± 0.0023
11,ATCACTAG,0.0709 ± 0.015
12,GGTGCAAA,0.393 ± 0.0071
13,ACTATGCC,-0.0992 ± 0.096
14,ACCACGTG,0.169 ± 0.053
15,ACCACACC,0.361 ± 0.023
16,CCGCTGAA,-0.279 ± 0.04
17,TCAAATGA,-0.203 ± 0.019
18,CACCACAG,0.131 ± 0.004
19,GACCTATC,-0.0538 ± 0.05
20,CGCTTGAA,-0.191 ± 0.056
